Assay results: PubChem BioAssay (NCI)
About 79,000 compounds went through this panel and 15% of them were active in at least one assay; those are over-represented in the sample as a whole. Calls of active or inactive are those of the source. Cut-off read from the data, not from the text of the source: active = growth inhibition above about 70%; inactive = the rest.

Legend:
[1] = NCI Yeast Anticancer Drug Screen. Data for the rad50 strain (AID 155);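 note: 0% = growth of vehicle-only cultures of the same strain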; conditions: S. cerevisiae rad50 strain growth inhibition, stronger effect = higher value
How it was run: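 Growth of the mutant yeast was measured after compound exposure and referenced to vehicle-treated cultures.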

[2] = NCI Yeast Anticancer Drug Screen. Data for the mec2-1 strain (AID 157); conditions: S. cerevisiae mec2-1 strain, stronger effect = higher value
How it was run: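 Mutant yeast (mec2-1) grown with compound; growth inhibition relative to vehicle control reported.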

[3] = NCI Yeast Anticancer Drug Screen. Data for the sgs1 mgt1 strain (AID 161);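 note: 0% = growth of cultures given vehicle only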; conditions: S. cerevisiae sgs1 mgt1 strain, stronger effect = higher value
How it was run: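 Percent growth inhibition was derived by comparing compound-exposed mutant yeast with vehicle-exposed cultures. The strain carries alterations in DNA damage repair.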

[4] = NCI Yeast Anticancer Drug Screen. Data for the cln2 rad14 strain (AID 165);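 note: 0% = growth equal to vehicle treated cultures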; conditions: S. cerevisiae cln2 rad14 strain, stronger effect = higher value
How it was run: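 Readout is yeast growth inhibition versus vehicle-treated controls, using a strain with cln2 and rad14 alterations exposed to compound.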

[5] = NCI Yeast Anticancer Drug Screen. Data for the bub3 strain (AID 167); conditions: S. cerevisiae bub3 mutant strain, stronger effect = higher value
How it was run: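 Whole-cell yeast assay. The mutant strain was incubated with compounds, and growth inhibition was determined by comparison with vehicle-treated cells.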

[6] = NCI Yeast Anticancer Drug Screen. Data for the mlh1 rad18 strain (AID 175); conditions: S. cerevisiae mlh1 rad18 strain growth inhibition, stronger effect = higher value
How it was run: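 Genetically defined yeast (DNA repair-deficient) exposed to compounds; growth inhibition determined relative to vehicle.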

[7] = at 5.0 µM (retest, dose inferred, filed as 0.5)
[8] = at 50.0 µM (retest, dose inferred, filed as 5.0)

Measured: growth inhibition

Cc1cc(=O)n(C)c2c(C)cccc12
inactive: [1]; [7] -163% | [1]; [8] -139% | [1]; at 50.0 µM 12.9% | [2]; [7] -47% | [2]; [8] -47% | [2]; at 50.0 µM 15.9% | [3]; [7] -60% | [3]; [8] -57% | [3]; at 50.0 µM 12.4% | [4]; [7] -56% | [4]; [8] -50% | [4]; at 50.0 µM 46.3% | [5]; [7] -73% | [5]; [8] -72% | [5]; at 50.0 µM -2.85% | [6]; [7] -145% | [6]; [8] -107% | [6]; at 50.0 µM 10.2%

CC(=O)Oc1cc2c(=O)oc3c(OC(C)=O)c(OC(C)=O)c(OC(C)=O)c4c(=O)oc(c1OC(C)=O)c2c34
inactive: [1]; [7] 40% | [1]; [8] 58% | [2]; [7] 41% | [2]; [8] 48% | [3]; [7] 37% | [3]; [8] 61% | [4]; [7] 20% | [4]; [8] 40% | [5]; [7] 45% | [6]; [7] 39% | [6]; [8] 45%
active: [1]; at 50.0 µM 89.5% | [2]; at 50.0 µM 76.6% | [3]; at 50.0 µM 87.2% | [4]; at 50.0 µM 73.8% | [5]; [8] 71% | [5]; at 50.0 µM 88.3% | [6]; at 50.0 µM 88.2%

CCOC(=O)C1=C(C)NC2=C(C(=O)N(c3ccccc3)C2c2ccccc2)C1c1ccccc1 (stereo not given)
active: [1]; at 50.0 µM 72.5%
inactive: [1]; [7] 5% | [1]; [8] 5% | [2]; [7] 9% | [2]; [8] 9% | [2]; at 50.0 µM 56.4% | [3]; [7] 3% | [3]; [8] 3% | [3]; at 50.0 µM 63.1% | [4]; [7] -11% | [4]; [8] -11% | [4]; at 50.0 µM 65.6% | [5]; [7] -7% | [5]; [8] -7% | [5]; at 50.0 µM 49.2% | [6]; [7] 8% | [6]; [8] 8% | [6]; at 50.0 µM 54.1%

Cn1nc(-c2ccc3c(c2)OCO3)[n+]([O-])c2c(=O)n(C)c(=O)nc1-2
inactive: [1]; [7] -2% | [2]; [7] -7% | [3]; [7] 0% | [4]; [7] -6% | [5]; [7] -8% | [6]; [7] -7%
active: [1]; [8] 79% | [1]; at 50.0 µM 99.2% | [2]; [8] 97% | [2]; at 50.0 µM 99.7% | [3]; [8] 98% | [3]; at 50.0 µM 99.5% | [4]; [8] 97% | [4]; at 50.0 µM 98.2% | [5]; [8] 96% | [5]; at 50.0 µM 99.4% | [6]; [8] 97% | [6]; at 50.0 µM 99.5%

CC(=O)Nc1ccc(-c2csc(Nc3ccnc4cc(Cl)ccc34)n2)cc1
active: [3]; at 50.0 µM 72.8% | [6]; at 50.0 µM 82.9%
inactive: [1]; [7] 12% | [1]; [8] 40% | [1]; at 50.0 µM 69.8% | [2]; [7] -4% | [2]; [8] 46% | [2]; at 50.0 µM 51.4% | [3]; [7] 9% | [3]; [8] 69% | [4]; [7] 0% | [4]; [8] 4% | [4]; at 50.0 µM 41% | [5]; [7] -2% | [5]; [8] 40% | [5]; at 50.0 µM 33.3% | [6]; [7] 3% | [6]; [8] 27%
